# FMDV antiviral: foot and mouth disease virus antiviral activity. FMDV antiviral cell-based qHTS. Potency, µM (doses to about 57.9 µM), without a hit: top-dose activity change, negative = inhibition, most hits filed as inhibitors. hit rate 1.2% among 410,000; calls by dose curve; tested in HEK293T cells; further: read-out not given here; potency means the concentration at half of the fitted maximal effect; nearly all actives have a fitted effect of over 45% in size
# MARV entry inh: blocks Marburg virus binding to or entry into cells; Marburg virus pseudotyped entry inhibition, cell reporter; Potency, µM (top dose mostly 37.8 µM), for inactives: at the highest dose activity change, negative = inhibition, hits mostly inhibitors; hit rate 1.8% among 300,000; calls by dose curve; tested in HEK293 cells; further: potency means the concentration at half of the fitted maximal effect
# HCMV antiviral: inhibitors of human cytomegalovirus. HFF cells, HCMV-luciferase reporter, 72 h; active compounds read low. activity change, negative = inhibition, % at 57.5 µM. hit rate 4.5% among 410,000. AID 1259415; in the data active means activity change below about -60%; inconclusive means no clear call, values can overlap the other calls; inactive means above about -39%
#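 Compounds were evaluated in HFFs infected with an HCMV luciferase reporter virus (MOI 1 PFU/cell). Luciferase in lysates collected 72 h post infection served as the replication measure.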
# LASV entry inh: blocks Lassa virus binding to or entry into cells | Lassa virus pseudotype entry inhibition, cell reporter | Potency, µM (top dose mostly 37.9 µM), for the others: at the highest dose activity change, negative = inhibition, hits mostly inhibitors | hit rate 1.2% among 300,000 | AID 540256; calls by dose curve; tested in HEK293 cells; further: potency means the concentration at half of the fitted maximal effect; nearly all actives have a fitted effect of over 50% in size
# HCV inhibitor: blocks hepatitis C virus; hit rate 3.4% among 340,000; Huh7.5.1 HCVcc-Cre infection, luciferase reporter, 44 h; Potency, µM (doses to about 41.8 µM), for inactives: top-dose activity change, negative = inhibition, actives largely listed as inhibitors; active means well fitted inhibition curve with a large enough effect; inconclusive means small, poorly fitted or top-dose-only effect, or another doubt; inactive means no such curve, though single readings can be large or run the other way; further: potency means the concentration at half of the fitted maximal effect
#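 Cells (1,000/well) were plated 4 h before compound, then infected with HCVcc-Cre virus (~0.5 moi). After 44 h further culture, infection was read as luciferase luminescence following a 15 min substrate incubation at room temperature.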
# Active calls of the source: *; ? = inconclusive; nt = no result shown; [ ] = dose if it differs, or a comment. An excerpt weighted towards active compounds, which were near 7.9% of everything screened. On the % scale 0 is the no-effect control and ±100 the full control effect.
SMILES,FMDV antiviral,MARV entry inh,HCMV antiviral,LASV entry inh,HCV inhibitor
COc1ccc(CNC(=O)Cn2c(SCC(=O)Nc3ccc(C)c(C)c3)nc3ccccc32)cc1,-12%,nt,-67*,?,nt
C=CCc1cccc(/C=N\n2cnnc2)c1O,nt,38%,nt,nt,nt
CCCCN(C)C(=O)c1sc(=O)n(Cc2ccccc2F)c1C,-6%,nt,-27,nt,nt
C/C=C/COC(=O)c1[nH]c2c(c1C)C(=O)CC(c1ccco1)C2 (stereo not drawn),-5%,?,-65*,?,?
CCCCNC(=O)c1cc2nc(-c3ccc(OC)cc3)cc(C(F)(F)F)n2n1,-9%,nt,-33,nt,nt
Cc1ccc(O)c(-c2cc(-c3ccccc3C)[nH]n2)c1,27%,?,54,?,11µM*
Cn1c(=O)[nH]c(Nc2ccccc2)c([N+](=O)[O-])c1=O,2%,8%[46.1 µM],-94*,-13%,-2%
COC(=O)[C@@H]1CC[C@H](C)[C@@H](c2ccc(C)cc2)N1C(=O)c1ccc(C=NO[C@H](C)c2cn([C@@H]3COC[C@@H]3O)nn2)cc1,nt,4%[14.2 µM],nt,-17%[14.3 µM],nt
Cc1cc(NC(=O)c2cccs2)n(-c2nc3ccccc3[nH]2)n1,?,?,?,11%,?
COc1ccc(C(=O)CCC(=O)Nc2cccnc2)cc1OC,-12%,-11%[46.1 µM],-10,-4%,5%
Cc1c(CCOC(=O)c2cc([N+](=O)[O-])cc([N+](=O)[O-])c2)sc[n+]1CC(=O)c1ccc(Br)cc1,-28%,?,-33,-9%,10µM*
CC(=O)Nc1ccc(S(=O)(=O)N(C)c2ccc(OCC(=O)NCCc3ccccc3F)cc2)cc1,?,nt,-62*,nt,?
Cc1ccc(NC(=O)c2ccc([N+](=O)[O-])o2)cc1C,18%,?,?,?,13µM*
O=C(NCCOc1ccccc1)c1cccc2c1C(=O)c1ccc(Cl)cc1S2(=O)=O,9%,nt,-10,nt,10µM*
Cc1ccc(-c2ccnc(-n3ncc(C(=O)NCCN4CCOCC4)c3C3CC3)n2)o1,-21%,nt,nt,nt,nt
CCOC(=O)N1CCc2c(sc(NCc3cccs3)c2C(=O)Nc2ccc(OC)cc2OC)C1,?,nt,-91*,?,nt
CCOc1ccccc1/C=N/Nc1ccccc1[N+](=O)[O-],26%,25%,8,25%,?
CC(C)Oc1ccc(Nc2cc3c(cn2)cc(-c2cnn(C)c2)n3C)cc1,nt,nt,9,nt,nt
CC(=O)Nc1ccc(S(=O)(=O)N(C)CC(=O)OCC(=O)NNC(=O)c2ccccc2F)cc1,4.5µM*,-4%,11,-3%,13%
CCC(CC)C(=O)NCCc1cc2cc(C)c(C)cc2[nH]c1=O,-21%,nt,0,nt,4%
Cc1cc(C(=O)Nn2c(-c3ccc(Br)cc3)nc3ccccc3c2=O)ccc1[N+](=O)[O-],?,?,-75*,-9%[46.1 µM],-9%
CCOc1ccc(-n2c(CC)nc3ccccc3c2=O)cc1,-22%,-2%,-87*,-2%,1%
CC1CCC/C=C/C(=O)c2c(O)cc(O)cc2CC(=O)O1 (stereo not drawn),32µM*,nt,-105*,nt,-36%
CC(=O)c1cccc(NC(=O)c2ccc(-c3ccccc3[N+](=O)[O-])o2)c1,-60%,4.6µM*,82,?,?
CCc1nnc(NC(=O)CSc2nc3cccnc3n2C2CCCCC2)s1,?,2.5µM*,?,5.6µM*,7%
SMILES,FMDV antiviral,MARV entry inh,HCMV antiviral,LASV entry inh,HCV inhibitor
Cc1cc(C(=O)CN2C(=O)NC3(CCCc4sccc43)C2=O)c(C)n1-c1ccc(Cl)cc1 (stereo not drawn),7%,?,-62*,?,-26%
CCn1ncc(Br)c1C(=O)Nc1ccc(C(C)C)cc1,8%,13µM*,150,-13%[46.1 µM],?
O=C(CSc1nncn1-c1ccccn1)Nc1cccc(Cl)c1,-5%,1%[46.1 µM],36,-15%[46.1 µM],10%
COc1ccc(C(=O)CSc2nc(C)cc(C)c2C(=O)Nc2ccccc2C)cc1,-25%,2%[46.1 µM],-3,-5%[46.1 µM],nt
COc1ccc(OCC2CCNCC2)cc1,-20%,nt,29,nt,3%
CN(C)c1ccc(/C=C/C(=O)c2cccnc2)cc1,10%,?,20,22%[46.1 µM],-4%
COc1ccc(C#Cc2ccc([C@H]3[C@H](CO)N4CCCCN(S(=O)(=O)c5cn(C)cn5)C[C@@H]34)cc2)cc1,nt,nt,22,nt,nt
CCOC(=O)Cn1cc(C=C2C(=O)N(C)C(=O)N(C)C2=O)c2ccccc21,-15%,-16%[46.1 µM],36,-11%,6%
O=C(Cn1ncc2c3ccccc3n(Cc3ccc(F)cc3)c2c1=O)N1CCN(c2ncccn2)CC1,?,?,-36,?,?
COc1ccc(O)c(CNn2c(-c3ccc(Br)cc3)nc3ccccc3c2=O)c1,?,-9%[46.1 µM],-74*,-20%,-10%
COc1ccccc1-c1ccnc(-n2ncc(C(=O)N3CCN(C4CCCC4)CC3)c2-c2ccco2)n1,0%,nt,nt,nt,nt
COc1ccc(O)c(CN2CCCC(C(=O)c3ccccc3SC)C2)c1 (stereo not drawn),?,?,15,-6%,11µM*
COc1cccc(-c2csc(N3CCN(C(=S)Nc4cccc(Cl)c4)CC3)n2)c1,nt,?,-22,?,?
CC(C)CCn1c(COc2ccccc2)nn(CCC#N)c1=S,?,nt,-12,nt,-6%
CC(C)c1nnc(NC(=O)CCS(=O)(=O)c2nc(-c3cccs3)cc(C(F)(F)F)n2)s1,14µM*,13µM*,43,?,4%
Cc1cccc(Cn2cc(/C=C/[N+](=O)[O-])c3ccccc32)c1,?,?,-99*,?,?
CC(=O)Nc1cccc(-c2csc(C(C)(O)c3ccc(F)c(F)c3)n2)c1 (stereo not drawn),-10%,nt,-29,nt,nt
COc1ccc(-c2cc(C(F)(F)F)n3nc(C(=O)Nc4ccc(Cl)cc4C(F)(F)F)cc3n2)cc1OC,-20%,-1%[46.1 µM],29,-11%[46.1 µM],nt
COc1ccc(C2C3=C(Nc4ncnn42)c2ccccc2CCC3)cc1 (stereo not drawn),nt,-14%,68,9%,12%
Cc1ccccc1-n1c(SCC(=O)c2cc(C)n(C)c2C)nnc1-c1ccncc1,35µM*,?,-12,?,?
Cc1ccccc1NC(=O)Cn1c(SCC(=O)Nc2ccc(F)cc2)nc2ccccc21,-16%,nt,-64*,-25%[46.1 µM],nt
Cn1c(=O)c(=O)n(C)c2cc(S(=O)(=O)N3CCCC3C(=O)Nc3ccc(F)cc3)ccc21 (stereo not drawn),-11%,?,8,6%[46.1 µM],-6%
Cc1ccc(CNC(=O)C2CCCN(S(=O)(=O)c3cn(C)cn3)C2)cc1 (stereo not drawn),25%,nt,-15,?,nt
COc1ccc(-n2ncc3c(N(C)C4CCCCC4)ncnc32)cc1,10µM*,nt,-88*,nt,7%
CC(NCc1cc(Br)ccc1OCC(N)=O)C12CC3CC(CC(C3)C1)C2 (stereo not drawn),-26%,nt,?,nt,?
O=C(Cn1ncc2c3ccccc3n(Cc3ccc(Cl)cc3)c2c1=O)NCCCN1CCCC1=O,-15%,nt,1,nt,-24%
Cc1ccc2cc(CN(CC3CCCO3)C(=S)NCc3ccco3)c(=O)[nH]c2c1C (stereo not drawn),32%,0.63µM*,-63*,5.8µM*,?
Cc1cccc(C)c1NC(=O)CNC(=O)CNC(=O)c1ccc2c(c1)OCO2,4%,6%,-17,?,-3%
O=C(NCc1ccco1)c1ccc2c(c1)N(Cc1ccccc1)C(=O)CS2,-14%,?,?,?,-21%

# Screening data as filed in PubChem.
